{"source": "PubChem BioAssay AID2391", "about": "(Southern Research Specialized Biocontainment Screening …, 2010)", "note": "The campaign covered roughly 310,000 compounds. About 410 (0.13%) were called active. Another 2% or so got no clear call; they are omitted. A selection follows. Potency and affinity values are given separately. Unmarked numbers belong to inactive results. No rule for the calls is given here."}
{"experiment": "RSV antiviral activity via CPE protection, HEp-2 cells, primary 10 µM value included (AID 2391)", "conditions": "RSV-induced CPE inhibition, at 10 µM, stronger effect = higher value", "units": {"CPE inhibition": "%"}}
{"smiles": "CC(C)CNC(=O)c1cccc(NC(=O)Cc2ccc(Br)cc2)c1", "CPE inhibition": 15.3}
{"smiles": "CCc1ccc(CC2S/C(=C(\\C#N)C(C)=O)NC2=O)cc1", "note": "(stereo unspecified)", "CPE inhibition": 6.6}
{"smiles": "CC(=O)/C(C#N)=C1\\NC(=O)C(Cc2cc(Cl)ccc2Cl)S1", "note": "(stereo unspecified)", "CPE inhibition": 14}
{"smiles": "CC(=O)/C(C#N)=C1\\NC(=O)C(Cc2ccc(F)cc2)S1", "note": "(stereo unspecified)", "CPE inhibition": 12.6}
{"smiles": "CC(=O)/C(C#N)=C1\\NC(=O)C(Cc2ccc(C)c(Cl)c2)S1", "note": "(stereo unspecified)", "CPE inhibition": 15}
{"smiles": "CC1CCCN(c2nc3c(c(=O)n(C)c(=O)n3C)n2CCSc2nc3ccccc3o2)C1", "note": "(stereo unspecified)", "CPE inhibition": 1.2}
{"smiles": "COc1ccccc1NC(=O)C(=O)NCC1COc2ccccc2O1", "note": "(stereo unspecified)", "CPE inhibition": 5.12}
{"smiles": "NS(=O)(=O)c1ccc(CCNC(=O)CSc2nc3ccccc3c(=O)n2CCC(=O)N2CCCCC2)cc1", "CPE inhibition": 0.56}
{"smiles": "Cn1c(=O)c2[nH]c(-c3ccccc3O)nc2n(C)c1=O", "CPE inhibition": 9.42}
{"smiles": "c1csc(-c2nc3ccccc3[nH]2)c1", "CPE inhibition": 4.14}
{"smiles": "Cc1cc(=O)[nH]c(-c2ccccc2O)n1", "CPE inhibition": 0.17}
{"smiles": "c1ccc(-c2nc(-c3cccs3)[nH]c2-c2ccccc2)cc1", "CPE inhibition": 1.1}
{"smiles": "O=S(=O)(NC(=NCc1ccccc1)c1ccccc1F)c1ccccc1", "CPE inhibition": 0.88}
{"smiles": "COc1ccc(CNC(=O)CN(Cc2ccc(F)cc2)C(=O)CCC(=O)Nc2nccs2)cc1", "CPE inhibition": 0.79}
{"smiles": "CC(OC(=O)c1cccc([N+](=O)[O-])c1)C(=O)NCc1ccc2c(c1)OCO2", "note": "(stereo unspecified)", "CPE inhibition": 2.66}
{"smiles": "COCc1cc(C)nc(NC2CC(C)(C)NC(C)(C)C2)c1C#N", "CPE inhibition": -1.99}
{"smiles": "C=CCn1c2ccccc2c2nnc(SCc3ccc4nonc4c3)nc21", "CPE inhibition": 3.57}
{"smiles": "CCn1c2ccccc2c2nnc(SCC(=O)Nc3c(C)n(C)n(-c4ccccc4)c3=O)nc21", "CPE inhibition": 17.8}
{"smiles": "Cn1c2ccccc2c2nnc(SCc3ccc4nonc4c3)nc21", "CPE inhibition": -0.67}
{"smiles": "CCCn1c2ccccc2c2nnc(SCC(=O)Nc3cc(C)on3)nc21", "CPE inhibition": 1.54}
{"smiles": "Nc1nnc(COc2cccc(C(F)(F)F)c2)s1", "CPE inhibition": 1.04}
{"smiles": "COC(=O)c1ccc(C(=O)OC)c(NC(=O)C2CC2)c1", "CPE inhibition": 1.03}
{"smiles": "COc1ccc2cc(CN(CCCN3CCOCC3)Cc3nnnn3C3CCCC3)c(=O)[nH]c2c1", "CPE inhibition": -0.3}
{"smiles": "CCOc1ccccc1N(CC)C(=O)c1ccc2c(=O)n3c(nc2c1)CCCCC3", "CPE inhibition": 4.24}
{"smiles": "Cc1c(Cl)ccc2c1NC(=O)C21NC(CCC(N)=O)[C@H]2C(=O)N(c3ccc(Cl)cc3)C(=O)[C@H]21", "note": "(stereo partly specified)", "CPE inhibition": 2.04}
{"smiles": "C[N+](C)(C)CC/C=C1/c2ccccc2CSc2ccccc21", "CPE inhibition": -0.47}
